Results taken from PubChem BioAssay (NCATS).
Results filed as inconclusive are left out. Where a call stands in place of a potency, no number is given. Activity calls are given as the source filed them. Calls come from the whole dose curve; as a rule, active = well fitted inhibition curve with a large enough effect; inconclusive = small, poorly fitted or top-dose-only effect; inactive = flat fitted curve, though single readings scatter.

These compounds were tested against Glutathione peroxidase 1 (Homo sapiens) (UniProt P07203) (assay: Primary qHTS Assay for Inhibitors of Recombinant Selenoprotein Glutathione Peroxidase 1 (GPX1) (AID 1845191)). Settings: recombinant GPX1, GR-coupled NADPH fluorescence, 15 min; series mostly up to 48.8 µM; activity, negative = inhibition: at the top concentration.
Glutathione peroxidase 1 (Homo sapiens), sequence (P07203 whole entry, looked up): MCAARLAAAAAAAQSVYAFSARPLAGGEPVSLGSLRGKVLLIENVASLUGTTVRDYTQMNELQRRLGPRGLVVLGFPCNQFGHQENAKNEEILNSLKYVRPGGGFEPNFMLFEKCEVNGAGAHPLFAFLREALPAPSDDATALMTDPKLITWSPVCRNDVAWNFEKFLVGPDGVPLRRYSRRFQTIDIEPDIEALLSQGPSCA
In short: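 GR-coupled assay: compounds preincubated 30 min at room temperature with GPX1, then reaction started with CHP; final 10 nM GPX1, 1 mM GSH, 0.5 mM CHP, 0.5 mM NADPH, 100 nM GR, 0.01% BSA, pH 7.5 Tris buffer. NADPH fluorescence (340/450 nm) read at 0 and 15 min.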
Note: nearly all actives have a fitted effect of over 65% in size.

Compound | outcome | activity, negative = inhibition | Potency
CC(=O)[C@H]1CC[C@H]2[C@@H]3C[C@H](C)C4=CC(=O)CC[C@]4(C)[C@H]3[C@@H](O)C[C@]12C | inactive |  | 
O=C1OC2(c3ccc(O)cc3Oc3cc(O)ccc32)c2ccccc21 |  | -23.2% (inactive) | 
CC1(C)O[C@@H]2C[C@H]3[C@@H]4CCC5=CC(=O)CC[C@]5(C)[C@@]4(F)[C@@H](O)C[C@]3(C)[C@]2(C(=O)CCl)O1 |  | -2.75% (inactive) | 
O=C(O)CNC(=O)c1ccccc1 | inactive |  | 
CC(C)N=C(N)/N=C(\N)Nc1ccc(Cl)cc1 | inactive |  | 
CC(=O)OCC(=O)[C@@]12OC(C)(C)O[C@@H]1C[C@H]1[C@@H]3C[C@H](F)C4=CC(=O)C=C[C@]4(C)[C@@]3(F)[C@@H](O)C[C@@]12C |  |  | inactive
O=C1c2ccccc2C(=O)C1c1ccccc1 |  | 4.98% (inactive) | 
C[C@]12C=CC(=O)C=C1CC[C@@H]1[C@@H]2[C@@H](O)C[C@@]2(C)[C@H]1CC[C@]2(O)C(=O)CO |  |  | inactive
CC1(C)O[C@@H]2C[C@H]3[C@@H]4C[C@H](F)C5=CC(=O)C=C[C@]5(C)[C@H]4[C@@H](O)C[C@]3(C)[C@]2(C(=O)CO)O1 |  |  | inactive
CCOC(=O)c1cccc(N)c1 |  | 1.64% (inactive) | 
Oc1c(I)cc(I)c2cccnc12 | inactive |  | 
O=C(OCC(O)CO)c1ccccc1Nc1ccnc2cc(Cl)ccc12 (stereo unspecified) | inactive |  | 
CCCC(=O)Nc1ccc(OCC(O)CNC(C)C)c(C(C)=O)c1 (stereo unspecified) |  | 1.29% (inactive) | 
CC[N+](CC)(CCNC(=O)C(=O)NCC[N+](CC)(CC)Cc1ccccc1Cl)Cc1ccccc1Cl |  | -14.2% (inactive) | 
CC(=O)N(O)CCCCCNC(=O)CCC(=O)N(O)CCCCCNC(=O)CCC(=O)N(O)CCCCCN |  |  | inactive
CCCCOc1cc(C(=O)NCCN(CC)CC)c2ccccc2n1 | inactive |  | 
CN(C)CCCOc1nn(Cc2ccccc2)c2ccccc12 |  |  | inactive
Cc1onc(-c2c(Cl)cccc2Cl)c1C(=O)N[C@@H]1C(=O)N2[C@@H]1SC(C)(C)[C@@H]2C(=O)O |  |  | inactive

Compound | outcome | activity, negative = inhibition | Potency
CC(=O)O[C@]1(C(C)=O)CC[C@H]2[C@@H]3C[C@H](C)C4=CC(=O)CC[C@]4(C)[C@H]3CC[C@@]21C |  |  | inactive
CC(C)n1nc(-c2cc3cc(O)ccc3[nH]2)c2c(N)ncnc21 |  | -14% (inactive) | 
Cc1cc(O)c(C(C)C)cc1Cl | inactive |  | 
Oc1ccc(Cl)c2cccnc12 | inactive |  | 
CC(C)(CO)[C@@H](O)C(=O)NCCCO | inactive |  | 
COC(=O)[C@@H]1CC2=CC(=O)CC[C@]2(C)[C@@]23O[C@@H]2C[C@@]2(C)[C@@H](CC[C@@]24CCC(=O)O4)[C@H]13 |  |  | inactive
CC(=O)OCC(=O)[C@@]1(O)[C@H](C)C[C@H]2[C@@H]3CCC4=CC(=O)C=C[C@]4(C)[C@@]3(F)[C@@H](O)C[C@@]21C |  |  | inactive
C[C@]12CCC(=O)C=C1CC[C@H]1[C@@H]3CC[C@](O)(C(=O)CO)[C@@]3(C)C[C@H](O)[C@@]12F |  | -13.4% (inactive) | 
CC(=O)OCC(=O)[C@@]12N=C(C)O[C@@H]1C[C@H]1[C@@H]3CCC4=CC(=O)C=C[C@]4(C)[C@H]3[C@@H](O)C[C@@]12C |  |  | inactive
COC1=CC(=O)C[C@@H](C)[C@]12Oc1c(Cl)c(OC)cc(OC)c1C2=O |  | -20% (inactive) | 
NC(CO)(CO)CO |  | -18.8% (inactive) | 
CN(C)/N=N/c1nc[nH]c1C(N)=O | inactive |  | 
C[C@H]1[C@H](NC(=O)/C(=N/OC(C)(C)C(=O)O)c2csc(N)n2)C(=O)N1S(=O)(=O)O (stereo in doubt) | inactive |  | 
CC/C(=C(/CC)c1ccc(O)cc1)c1ccc(O)cc1 |  |  | inactive
COC(=O)[C@H]1[C@H]2C[C@H]3c4[nH]c5ccccc5c4CCN3C[C@H]2CC[C@@H]1O | inactive |  | 
CN1C(CCl)Nc2cc(Cl)c(S(N)(=O)=O)cc2S1(=O)=O (stereo unspecified) |  |  | inactive
COc1cc(N)c(Cl)cc1C(=O)NC1CCN(CCCOc2ccc(F)cc2)CC1OC (stereo unspecified) |  | -10.6% (inactive) | 
CCN(CCCc1ccccc1)CCCc1ccccc1 |  | -9.26% (inactive) | 

What follows are compounds tested against Phospholipid hydroperoxide glutathione peroxidase GPX4 (Homo sapiens) (UniProt P36969) (assay: Primary qHTS Assay for Inhibitors of Recombinant Selenoprotein Glutathione Peroxidase 4 (GPX4) (AID 1845192)). Settings: recombinant GPX4, GR-coupled NADPH fluorescence, 15 min; series mostly up to 50 µM; activity change, negative = inhibition: at the top concentration.
Phospholipid hydroperoxide glutathione peroxidase GPX4 (Homo sapiens), sequence (P36969 whole entry, looked up): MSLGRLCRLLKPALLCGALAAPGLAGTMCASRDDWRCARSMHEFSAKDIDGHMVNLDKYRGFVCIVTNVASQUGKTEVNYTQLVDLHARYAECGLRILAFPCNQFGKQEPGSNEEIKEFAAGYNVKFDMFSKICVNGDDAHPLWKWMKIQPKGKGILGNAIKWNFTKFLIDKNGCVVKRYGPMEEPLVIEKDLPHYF
In short: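 GR-coupled assay: recombinant GPX4 preincubated 30 min with compound at room temperature; final 200 nM GPX4, 1 mM GSH, 0.5 mM cumene hydroperoxide, 0.5 mM NADPH, 100 nM GR, 0.01% BSA, pH 7.5 Tris. NADPH fluorescence (340/450 nm) read at 0 and 15 min.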

Compound | outcome | activity change, negative = inhibition | Potency
CC(=O)[C@H]1CC[C@H]2[C@@H]3C[C@H](C)C4=CC(=O)CC[C@]4(C)[C@H]3[C@@H](O)C[C@]12C | inactive |  | 
O=C1OC2(c3ccc(O)cc3Oc3cc(O)ccc32)c2ccccc21 |  | -15.2% (inactive) | 
CC1(C)O[C@@H]2C[C@H]3[C@@H]4CCC5=CC(=O)CC[C@]5(C)[C@@]4(F)[C@@H](O)C[C@]3(C)[C@]2(C(=O)CCl)O1 |  | 3.44% (inactive) | 
O=C(O)CNC(=O)c1ccccc1 | inactive |  | 
CC(C)N=C(N)/N=C(\N)Nc1ccc(Cl)cc1 | inactive |  | 
CC(=O)OCC(=O)[C@@]12OC(C)(C)O[C@@H]1C[C@H]1[C@@H]3C[C@H](F)C4=CC(=O)C=C[C@]4(C)[C@@]3(F)[C@@H](O)C[C@@]12C |  |  | inactive
O=C1c2ccccc2C(=O)C1c1ccccc1 |  | 1.7% (inactive) | 
C[C@]12C=CC(=O)C=C1CC[C@@H]1[C@@H]2[C@@H](O)C[C@@]2(C)[C@H]1CC[C@]2(O)C(=O)CO |  |  | inactive
CC1(C)O[C@@H]2C[C@H]3[C@@H]4C[C@H](F)C5=CC(=O)C=C[C@]5(C)[C@H]4[C@@H](O)C[C@]3(C)[C@]2(C(=O)CO)O1 |  |  | inactive
CN(C/C=C/c1ccccc1)Cc1cccc2ccccc12 |  | -39.7% (inactive) | 
Cc1ncc(CSSCc2cnc(C)c(O)c2CO)c(CO)c1O |  | -18.2% (inactive) | 
CCOC(=O)c1cccc(N)c1 | inactive |  | 
Nc1ccn([C@@H]2O[C@H](CO)[C@@H](O)C2(F)F)c(=O)n1 |  |  | inactive
Oc1c(I)cc(I)c2cccnc12 | inactive |  | 
O=C(OCC(O)CO)c1ccccc1Nc1ccnc2cc(Cl)ccc12 (stereo unspecified) | inactive |  | 
CCCC(=O)Nc1ccc(OCC(O)CNC(C)C)c(C(C)=O)c1 (stereo unspecified) |  | 4.7% (inactive) | 
CC[N+](CC)(CCNC(=O)C(=O)NCC[N+](CC)(CC)Cc1ccccc1Cl)Cc1ccccc1Cl | inactive |  | 
CC(=O)N(O)CCCCCNC(=O)CCC(=O)N(O)CCCCCNC(=O)CCC(=O)N(O)CCCCCN |  |  | inactive
CCCCOc1cc(C(=O)NCCN(CC)CC)c2ccccc2n1 | inactive |  | 
CN(C)CCCOc1nn(Cc2ccccc2)c2ccccc12 |  |  | inactive

Compound | outcome | activity change, negative = inhibition | Potency
Cc1onc(-c2c(Cl)cccc2Cl)c1C(=O)N[C@@H]1C(=O)N2[C@@H]1SC(C)(C)[C@@H]2C(=O)O |  | -10.5% (inactive) | 
CC(=O)O[C@]1(C(C)=O)CC[C@H]2[C@@H]3C[C@H](C)C4=CC(=O)CC[C@]4(C)[C@H]3CC[C@@]21C |  | -2.17% (inactive) | 
CC(C)n1nc(-c2cc3cc(O)ccc3[nH]2)c2c(N)ncnc21 |  | -3.43% (inactive) | 
Cc1cc(O)c(C(C)C)cc1Cl | inactive |  | 
Oc1ccc(Cl)c2cccnc12 | inactive |  | 
CCN1CCN(c2cc3c(cc2F)c(=O)c(C(=O)O)cn3C2CC2)CC1 |  | 1.52% (inactive) | 
CC(C)(CO)[C@@H](O)C(=O)NCCCO |  | 1.05% (inactive) | 
COC(=O)[C@@H]1CC2=CC(=O)CC[C@]2(C)[C@@]23O[C@@H]2C[C@@]2(C)[C@@H](CC[C@@]24CCC(=O)O4)[C@H]13 |  |  | inactive
CC(=O)OCC(=O)[C@@]1(O)[C@H](C)C[C@H]2[C@@H]3CCC4=CC(=O)C=C[C@]4(C)[C@@]3(F)[C@@H](O)C[C@@]21C |  |  | inactive
C[C@]12CCC(=O)C=C1CC[C@H]1[C@@H]3CC[C@](O)(C(=O)CO)[C@@]3(C)C[C@H](O)[C@@]12F |  | -19.5% (inactive) | 
CC(=O)OCC(=O)[C@@]12N=C(C)O[C@@H]1C[C@H]1[C@@H]3CCC4=CC(=O)C=C[C@]4(C)[C@H]3[C@@H](O)C[C@@]12C |  |  | inactive
COC1=CC(=O)C[C@@H](C)[C@]12Oc1c(Cl)c(OC)cc(OC)c1C2=O |  | -20% (inactive) | 
NC(CO)(CO)CO |  | -6.52% (inactive) | 
CN(C)/N=N/c1nc[nH]c1C(N)=O | inactive |  | 
C[C@H]1[C@H](NC(=O)/C(=N/OC(C)(C)C(=O)O)c2csc(N)n2)C(=O)N1S(=O)(=O)O (stereo in doubt) |  | 4.33% (inactive) | 
CC/C(=C(/CC)c1ccc(O)cc1)c1ccc(O)cc1 |  |  | inactive
COC(=O)[C@H]1[C@H]2C[C@H]3c4[nH]c5ccccc5c4CCN3C[C@H]2CC[C@@H]1O | inactive |  | 
CN1C(CCl)Nc2cc(Cl)c(S(N)(=O)=O)cc2S1(=O)=O (stereo unspecified) |  |  | inactive
COc1cc(N)c(Cl)cc1C(=O)NC1CCN(CCCOc2ccc(F)cc2)CC1OC (stereo unspecified) |  | -6.5% (inactive) | 
CCN(CCCc1ccccc1)CCCc1ccccc1 |  | 2.41% (inactive) | 
